Reference: PubChem BioAssay (NCI)
Compounds without any hit were thinned out: in the full panel of roughly 83,000, 20% have a hit.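 Results are percent growth after 48 hours of single-concentration exposure. 100 means growth as in untreated cells, lower positive values show inhibition; negative values down to -100 show cell death.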 Calls of active or inactive are those of the source. Rule for the calls: active = growth percent below 10; inactive = the rest.

The compounds below were run on MALME-3M melanoma (assay: NCI-60 one-dose screen, 48 h (100 = growth as untreated, 0 = no growth, -100 = all killed)). Details: 10 µM unless noted.

Compound | growth
CC[N+](CC)=c1cc2oc3cc(N(C)C)ccc3nc-2cc1C | -25.5% (active)
CC(C)NCCCNC1=C(Cl)C(=O)c2ccccc2C1=O | -78% (active)
Clc1ccccc1-c1nc2ccccc2[nH]1 | 101% (inactive)
COc1ccc(-c2nc(/C=N/Nc3cc(C)nc4ccc(Cl)cc34)c(C)o2)cc1 | -90.9% (active)
CC(C)(C)n1cc(-c2ccnc(NCCNS(=O)(=O)c3ccc(Cl)cc3)c2)c(-c2cccc(O)c2)n1 | 64.4% (inactive)
COc1ccc(-c2cn(-c3cccc(C(=O)/C=C/c4cc(OC)c(OC)c(OC)c4)c3)c(=O)[nH]2)cc1OC | 86% (inactive)
COc1ccc2[nH]c(C(=O)OCc3ccc4c(Cl)cc(Cl)c(O)c4n3)cc2c1 | -79.9% (active)
CCNc1nc(S(=O)(=O)CC)nc2ccccc12 | 83.3% (inactive)
CC1=NC2=CC=CC3=NC(C(Cl)(Cl)Cl)=NC(=N1)N23 | 33.6% (inactive)
COc1ccc(Nc2nc(N)nc3c2CCN(Cc2ccc(OC)cc2OC)C3=O)cc1 | 80.8% (inactive)
C=C1CC2(OC1=O)C(=O)N(CCCN1C(=O)C3(CC(=C)C(=O)O3)c3ccccc31)c1ccccc12 (stereo not drawn) | -48.5% (active)
OCc1ncc(-c2ccccc2)s1 | 94.2% (inactive)
CC(C)CC1NC(C)(C)CO1 (stereo not drawn) | 124% (inactive)
O=C1Nc2ccc3c(c2/C1=C\c1cc2c(cc1Br)OCO2)OCO3 | -5.38% (active)
COc1ccc(C(=O)N2NC(=O)/C(=C/c3ccccc3F)N=C2c2ccccc2)cc1 | 109% (inactive)
CCOC(=O)NNC(=S)Nc1ccccc1 | 110% (inactive)
C=C(C)[C@@H]1CC[C@]2(C(=O)N3CCNCC3)CC[C@]3(C)[C@H](CC[C@@H]4[C@@]5(C)C/C(=C/c6ccncc6)C(=O)C(C)(C)[C@@H]5CC[C@]43C)[C@@H]12 | 114% (inactive)
COc1cccc(/C=C/C(=O)Nc2cc(OC)c3c(c2)OCO3)c1 | 96.4% (inactive)
c1cc2[nH]ncc2cc1-c1nc2ccc3[nH]ncc3c2c2c1CCC2 | 47.3% (inactive)
COC(=O)c1cccc2c1N(C)c1c(cccc1C(=O)OC)CC2 | 115% (inactive)
CC(C)(C)n1cc(-c2ccnc(NCCNS(=O)(=O)c3ccc(F)cc3)c2)c(-c2cccc(O)c2)n1 | 53.5% (inactive)
Nc1cccc(-c2nc3sccn3c2-c2ccnc(NCCNS(=O)(=O)c3ccc(C(F)(F)F)cc3)n2)c1 | 42.1% (inactive)
CC(C)C1=CC2=C(C=O)C[C@@H]3[C@](C)(CCC[C@@]3(C)C(=O)OCC#CCN3CCCC3)[C@H]2CC1 | 81.8% (inactive)
